# Inconclusive results are not listed. A call without a number means that no potency is given here. Values without a mark were called inactive. Calls of active or inactive are those of the source. Calls follow the shape of the dose curve; as a rule, active = well fitted curve in the direction sought with a large enough effect; inconclusive = small, poorly fitted or top-dose-only effect, or another doubt; inactive = no such curve, though single readings can be large; an effect the other way counts as inactive or inconclusive.
# Assays:
# Tov-21-G = test: Primary qHTS to identify gynecologic anti-cancer compounds using libraries of approved drugs and bioactive compounds (AID 1345084); conditions: Gynecologic cancer cell panel viability, ATPlite luminescence, 48 h; series mostly up to 57.5 µM; also: nearly all actives have a fitted effect of over 55% in size
# In short: (§1)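 Measured: luminescence after ATPlite addition (15 min, RT). Exposure: 48 h, 37 C, 5% CO2.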
# Tov112D = test: as above; conditions: Gynecologic cancer cell panel viability, ATPlite luminescence, 48 h; series mostly up to 57.5 µM
# In short: as §1
# [1] = qHTS assay to identify inhibitors of the type 1 interferon - major histocompatibility complex class I in skeletal muscle: Counter screen cell viability and HiBit confirmation (AID 1347412); conditions: iHSKM muscle cells + IFN-b, HiBiT or CellTiter-Glo, 24 h; for activity change, negative = inhibition: at 45.9 µM (top of the series); as to all read-outs here: nearly all actives have a fitted effect of over 60% in size
# In short: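 CRISPR HLA-B*08:01-HiBit immortalized human myoblasts (C25cl48) stimulated with 4 ng/ml IFN-beta and compounds (12-point 1:3, top 46 uM final) for 24 h at 37 C. Duplicate plates read by HiBit lytic luminescence or CellTiter Glo ATP.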
# Potency is read from the fitted curve at half-maximal effect.
smiles,measurement,setting,value
COc1cc([C@H]2O[C@H](c3cc(OC)c4c(c3)OCO4)[C@H](C)[C@H]2C)cc(OC)c1OC,Potency,Tov-21-G,inactive
same,Potency,Tov112D,inactive
CC(CCC1(O)OC2CC3C4CC=C5CC(O[C@@H]6O[C@H](CO)[C@@H](O[C@@H]7O[C@@H](C)[C@H](O)[C@@H](O)[C@H]7O)[C@H](O)[C@H]6O[C@@H]6O[C@@H](C)[C@H](O)[C@@H](O)[C@H]6O)CCC5(C)C4CCC3(C)C2C1C)CO[C@@H]1O[C@H](CO)[C@@H](O)[C@H](O)[C@H]1O (stereo partly drawn),"activity change, negative = cytotoxicity",Tov-21-G,-14.2% [at 11.6 µM]
same,"activity change, negative = cytotoxicity",Tov112D,-1.44% [at 11.6 µM]
Fc1ccc(-n2cc(CCCCN3CCC4(CC3)OCc3ccccc34)c3ccccc32)cc1,Potency,Tov-21-G,inactive
C=C1C(=O)OC2/C=C(\C)CC/C=C(\C)CC(OC(C)=O)C12 (stereo not drawn),Potency,Tov-21-G,inactive
same,Potency,Tov112D,inactive
CC1CCCC(O)CC(=O)c2c(O)cc(O)cc2CC(=O)O1 (stereo not drawn),Potency,Tov-21-G,inactive
CC1(C(=O)Nc2ccc(F)nc2)CCCN1c1nc(Nc2cc(C3CC3)[nH]n2)c2cccn2n1 (stereo not drawn),Potency,Tov-21-G,14.1 µM (active)
same,Potency,Tov112D,inactive
C[C@@H]1O[C@@H](O[C@H]2[C@@H]3C=CO[C@@H](O[C@@H]4O[C@H](CO)[C@@H](O)[C@H](O)[C@H]4O)[C@@H]3[C@@]3(CO)O[C@@H]23)[C@H](O)[C@H](OC(=O)/C=C/c2ccccc2)[C@H]1O,Potency,Tov-21-G,inactive
same,Potency,Tov112D,inactive
C=C1C(=O)O[C@H]2/C=C(/C)[C@@H](OC(C)=O)C/C=C(\C)C[C@@H](OC(=O)/C(=C/C)COC(=O)/C(=C/C)CO)[C@@H]12,Potency,Tov-21-G,8.91 µM (active)
CC[C@@H](C)[C@@H]1OC2(C=C[C@H]1C)C[C@@H]1C[C@H](C/C=C(\C)[C@H](O[C@H]3C[C@H](OC)[C@H](O[C@H]4C[C@H](OC)[C@H](NC(C)=O)[C@H](C)O4)[C@H](C)O3)[C@H](C)/C=C/C=C3\CO[C@H]4[C@H](O)C(C)=C[C@@H](C(=O)O1)[C@@]34O)O2 (stereo partly drawn),Potency,Tov-21-G,inactive
same,Potency,Tov112D,inactive
CCN1CCN(Cc2ccc(NC(=O)c3ccc(C)c(Oc4ccnc5[nH]ccc45)c3)cc2C(F)(F)F)CC1,Potency,Tov-21-G,12.6 µM (active)
O=C(Nc1ccc(CN2CCOCC2)cc1)c1ccc(-c2cccc(Cl)c2)o1,Potency,Tov-21-G,inactive
same,Potency,Tov112D,inactive
Cc1ccc(NC(=O)N2CCN(c3nc(N)nc4sc(-c5cccnc5)nc34)CC2)cc1,Potency,Tov-21-G,inactive
same,Potency,Tov112D,inactive
CC(C)C[C@@H]1NC(=O)[C@@H]2C[C@@]34C[C@@H]5[C@@]6(C)CCCC(C)(C)C6CC[C@@]5(C)N(c5ccccc53)[C@H]4N2C1=O (stereo partly drawn),Potency,Tov-21-G,inactive
same,Potency,Tov112D,inactive
C=CC(=O)Nc1ccc2ncnc(Nc3cccc(Br)c3)c2c1,Potency,Tov-21-G,10 µM (active)
same,"activity change, negative = inhibition",[1]; Viability,-0.162%
Oc1cccc(C2NC(=S)Nc3cccc(F)c32)c1 (stereo not drawn),Potency,Tov112D,10 µM (active)
CC(=O)NC(C(=O)O[C@H]1CCC(C)(C)[C@@H]2CC=C3C(=O)OCC3(O)[C@@]12C)C(C)C (stereo partly drawn),Potency,Tov-21-G,inactive
same,Potency,Tov112D,inactive
Cc1[nH]c2ccccc2c1CCNCc1ccc(/C=C/C(=O)NO)cc1,Potency,Tov-21-G,0.708 µM (active)
same,Potency,Tov112D,0.316 µM (active)
same,Potency,[1]; HiBiT,0.0625 µM (active)
same,"activity change, negative = inhibition",[1]; Viability,-25.2%
C=C1C(=O)O[C@@H]2[C@H]3C(C)=CC(=O)C3=C(C)CC[C@@H]12,Potency,Tov-21-G,28.2 µM (active)
same,Potency,Tov112D,inactive
C[C@H](Oc1cc(-c2cnn(C3CCNCC3)c2)cnc1N)c1c(Cl)ccc(F)c1Cl,Potency,Tov112D,inactive
C=C1C(=O)O[C@H]2C[C@@H](C)[C@@H]3CCC(=O)[C@@]3(C)C[C@H]12,Potency,Tov112D,inactive
CN1CCN(S(=O)(=O)c2ccc(-c3cnc(N)c(C(=O)Nc4cccnc4)n3)cc2)CC1,Potency,Tov112D,inactive
COc1cc(N2CCOCC2)ccc1NC(=O)c1csc(-c2cccnc2)n1,Potency,Tov112D,inactive
O=C1Nc2nc(-c3c(O)cccc3OCC3CC3)cc([C@@H]3CCCNC3)c2CO1,Potency,Tov-21-G,14.1 µM (active)
same,Potency,Tov112D,22.4 µM (active)
same,Potency,[1]; HiBiT,7.01 µM (active)
same,"activity change, negative = inhibition",[1]; Viability,-25%
CCN1CCN(Cc2ccc(C(=O)Nc3ccc(C)c(Oc4ccc5c(c4)CC(=O)N5)c3)cc2C(F)(F)F)CC1,Potency,Tov-21-G,inactive
same,Potency,Tov112D,inactive
C=C1CC2[C@@]3(C)C=CC(=O)C(C)(C)C3=C(O)C(=O)[C@@]2(C)C2(C(=O)OC)C(=O)C(C)OC(=O)[C@@]12C (stereo partly drawn),Potency,Tov-21-G,inactive
same,Potency,Tov112D,inactive
COC1=CC(=O)C[C@@H](C)[C@@]12Oc1c(Cl)c(OC)cc(OC)c1C2=O,Potency,Tov112D,0.1 µM (active)
CC(=O)Nc1nc(C)c(-c2nc(N3CCCC(O)C3)no2)s1 (stereo not drawn),Potency,Tov112D,inactive
CC(C)C[C@@H]1NC(=O)[C@@H](Cc2ccccc2)NC(=O)C(CCCCCC(=O)C2CO2)NC(=O)[C@@H]2CCCCN2C1=O (stereo partly drawn),Potency,Tov112D,inactive
CO[C@H]1[C@@H](O)[C@H](O[C@H]2CC[C@@]3(C)C(CCC4C3CC[C@]35COC6(COC(=O)C6)C3CCC45O)C2)O[C@@H](C)[C@@H]1OC1OC(CO)C(OC2OC(CO)C(O)C(O)C2O)C(O)C1O (stereo partly drawn),Potency,Tov112D,2.82 µM (active)
COc1cc2ncnc(Nc3ccc(O)c(Br)c3)c2cc1OC,Potency,Tov112D,inactive
O=C(NO)c1ccc(CC(=O)N(CCO)c2ccccc2)cc1,Potency,Tov-21-G,inactive
same,Potency,Tov112D,inactive
N#Cc1cc(-c2ccnc(Nc3ccc(N4CCOCC4)cc3)n2)ccc1OC1CCOCC1,Potency,Tov-21-G,inactive
same,Potency,Tov112D,inactive
COc1cc(OC)c2c(=O)[nH]c(-c3cc(C)c(OCCO)c(C)c3)nc2c1,Potency,Tov-21-G,inactive
same,Potency,Tov112D,inactive
CCCc1cc(C)[nH]c(=O)c1CNC(=O)c1cc(-c2ccc(N3CCN(C(C)C)CC3)nc2)cc2c1cnn2C(C)C,Potency,Tov-21-G,inactive
same,Potency,Tov112D,inactive
CN(C)C(=O)NC1(c2ccccc2)CCN(CCC[C@]2(c3ccc(Cl)c(Cl)c3)CCCN(C(=O)c3ccccc3)C2)CC1,Potency,Tov112D,inactive
CC(=O)N1CCN(CCOc2ccc(C3CCN(C4=Nn5c(nnc5C(F)(F)F)CC4)CC3)cc2)CC1,Potency,Tov-21-G,inactive
same,Potency,Tov112D,inactive
Cc1cc(N2CCOCC2)ccc1Nc1nc(NC2CCCCC2)c2[nH]cnc2n1,Potency,Tov-21-G,inactive
same,Potency,Tov112D,inactive
O=C(NCCCNc1nc(Nc2cccc(CN3CCOCC3)c2)ncc1C1CC1)C1CCC1,Potency,Tov-21-G,15.8 µM (active)
same,Potency,Tov112D,inactive
Fc1ccc2[nH]ccc2c1-c1nc(N2CCOCC2)c2sc(CN3CCN(CC4CC4)CC3)cc2n1,Potency,Tov-21-G,inactive
same,Potency,Tov112D,inactive
C=C1C(=O)O[C@@H]2/C=C(\CO)CC/C=C(/C=O)C[C@H](O)[C@@H]12,Potency,Tov-21-G,28.2 µM (active)
same,Potency,Tov112D,inactive
COc1cc2ncc(-c3ccccc3)nc2cc1OC,Potency,Tov112D,inactive
N#Cc1cc(CN2CCC(Nc3ncnc4sc(Cl)cc34)CC2)ccc1F,Potency,Tov112D,inactive
CC(NC(=O)Cc1cc(F)cc(F)c1)C(=O)NC1C(=O)N(C)c2ccccc2-c2ccccc21 (stereo not drawn),Potency,Tov-21-G,inactive
same,Potency,Tov112D,inactive
Cc1ccc(NC(=O)C(C)C)cc1C1CCN(Cc2ccc(Oc3ccc(F)c(F)c3)cc2)CC1,Potency,Tov112D,inactive
O=S(=O)(NCc1cccc2ccccc12)c1cc(Cl)c(Oc2cccc(N3CCNCC3)c2)s1,Potency,Tov-21-G,inactive
same,Potency,Tov112D,inactive
C=C1C(=O)O[C@@H]2/C=C(\CO)CC/C=C(/C=O)C[C@@H](O)[C@@H]12,Potency,Tov-21-G,14.1 µM (active)
same,Potency,Tov112D,inactive
Cn1ncc(Cl)c1-c1cc(C(=O)NC(CN)Cc2ccc(F)c(F)c2)oc1Cl (stereo not drawn),Potency,Tov112D,inactive
O=C(Nc1ccccc1)N1CCN(c2nc(-c3ccccc3)ns2)CC1,Potency,Tov-21-G,inactive
same,Potency,Tov112D,inactive
Cc1cc(N2CCN(C(=O)Oc3ccc(-c4ccccc4)cn3)CC2)c2ccccc2n1,Potency,Tov-21-G,inactive
same,Potency,Tov112D,inactive
CN(C)CCN(Cc1ccccc1)C(=O)c1cc(-c2ccc(F)cc2)n2nc(C(C)(C)C)cc2n1,Potency,Tov-21-G,inactive
same,Potency,Tov112D,inactive
C[C@H](Nc1ncnc2nc[nH]c12)c1cc2cccc(Cl)c2c(=O)n1-c1ccccc1,Potency,Tov112D,inactive
same,"activity change, negative = inhibition",[1]; Viability,-19.3%
CC(O)(C(=O)O)C1CCC2(C)C1CCC1(C)C2CCC2C3(C)CCC(O)C(C)(COC4OC(CO)C(O)C(O)C4O)C3CCC21C (stereo not drawn),Potency,Tov112D,8.91 µM (active)
Cc1nc2ccc(CN(C)c3ccc(C(=O)NC(CCC(=O)O)C(=O)O)s3)cc2c(=O)[nH]1 (stereo not drawn),Potency,Tov112D,0.282 µM (active)
CN1CCN(C2CCN(C(=O)Nc3cc(Oc4ccc(NC(=O)C5(C(=O)Nc6ccc(F)cc6)CC5)c(F)c4)ccn3)CC2)CC1,Potency,Tov112D,inactive
same,Potency,[1]; HiBiT,4.97 µM (active)
same,Potency,[1]; Viability,14 µM (active)
C=C1C(=O)OC2CC(C)=C(C(C)CCCOC(C)=O)C(OC(=O)CC(C)CC)C12 (stereo not drawn),Potency,Tov112D,inactive
CCN(CC)C(=O)c1ccc(Nc2nc(OCC3CCCCC3)c3[nH]cnc3n2)cc1,Potency,Tov112D,inactive
N#C/C(=C1\Nc2ccccc2S1)c1ccnc(NCCc2cccnc2)n1,Potency,Tov112D,inactive
CC(=O)O[C@@]12CO[C@@H]1C[C@H](O)[C@@]1(C)C(=O)[C@H](O)C3=C(C)[C@@H](OC(=O)[C@H](O)[C@@H](NC(=O)OC(C)(C)C)c4ccccc4)C[C@@](O)([C@@H](OC(=O)c4ccccc4)C12)C3(C)C (stereo partly drawn),Potency,Tov112D,inactive
COc1ccc(C2=NC(c3ccc(Cl)cc3)C(c3ccc(Cl)cc3)N2C(=O)N2CCNC(=O)C2)c(OC(C)C)c1 (stereo not drawn),Potency,Tov112D,inactive
C[C@@H]1O[C@@H](O[C@H]2[C@H](OC(=O)[C@]34CCC(C)(C)C[C@H]3C3=CCC5[C@@]6(C)C[C@H](O)[C@H](O[C@@H]7O[C@H](CO)[C@@H](O)[C@H](O)[C@H]7O)[C@](CO)(C(=O)O)C6CC[C@@]5(C)[C@]3(C)C[C@H]4O)OC[C@H](O)[C@@H]2O)[C@H](O)[C@H](O)[C@H]1O[C@@H]1OC[C@@H](O)[C@H](O[C@@H]2OC[C@](O)(CO)[C@H]2O)[C@H]1O (stereo partly drawn),Potency,Tov112D,1.41 µM (active)

# — PubChem BioAssay (NCATS)
